The text below walks through data of PubChem BioAssay AID645 (SRMLSC, 2007).

The structures appear in SMILES notation. About 450 (0.69%) of roughly 65,000 compounds were called active. The entries come from a sample that favours actives as a whole. A number with no mark means an inactive call.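 How the source made its calls: active means HER2 level under 5% of the carrier-only control; inconclusive means no clear call, values can overlap the other calls; inactive means the rest.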

The target of the assay is Receptor tyrosine-protein kinase erbB-2 (Homo sapiens) (UniProt P04626). Put plainly: inhibitors of Her2 protein expression, primary screen, SKBR-3 cells, AlphaScreen, 66K library (AID 645).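 Further: 100% = DMSO carrier and 0% = 500 nM PU-H71 HSP90 inhibitor.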 Conditions: SKBR-3 HER2 protein level, 18-24 h, at 10 µM, stronger effect = lower value.
Chain of Receptor tyrosine-protein kinase erbB-2 (Homo sapiens) (P04626 whole entry, looked up): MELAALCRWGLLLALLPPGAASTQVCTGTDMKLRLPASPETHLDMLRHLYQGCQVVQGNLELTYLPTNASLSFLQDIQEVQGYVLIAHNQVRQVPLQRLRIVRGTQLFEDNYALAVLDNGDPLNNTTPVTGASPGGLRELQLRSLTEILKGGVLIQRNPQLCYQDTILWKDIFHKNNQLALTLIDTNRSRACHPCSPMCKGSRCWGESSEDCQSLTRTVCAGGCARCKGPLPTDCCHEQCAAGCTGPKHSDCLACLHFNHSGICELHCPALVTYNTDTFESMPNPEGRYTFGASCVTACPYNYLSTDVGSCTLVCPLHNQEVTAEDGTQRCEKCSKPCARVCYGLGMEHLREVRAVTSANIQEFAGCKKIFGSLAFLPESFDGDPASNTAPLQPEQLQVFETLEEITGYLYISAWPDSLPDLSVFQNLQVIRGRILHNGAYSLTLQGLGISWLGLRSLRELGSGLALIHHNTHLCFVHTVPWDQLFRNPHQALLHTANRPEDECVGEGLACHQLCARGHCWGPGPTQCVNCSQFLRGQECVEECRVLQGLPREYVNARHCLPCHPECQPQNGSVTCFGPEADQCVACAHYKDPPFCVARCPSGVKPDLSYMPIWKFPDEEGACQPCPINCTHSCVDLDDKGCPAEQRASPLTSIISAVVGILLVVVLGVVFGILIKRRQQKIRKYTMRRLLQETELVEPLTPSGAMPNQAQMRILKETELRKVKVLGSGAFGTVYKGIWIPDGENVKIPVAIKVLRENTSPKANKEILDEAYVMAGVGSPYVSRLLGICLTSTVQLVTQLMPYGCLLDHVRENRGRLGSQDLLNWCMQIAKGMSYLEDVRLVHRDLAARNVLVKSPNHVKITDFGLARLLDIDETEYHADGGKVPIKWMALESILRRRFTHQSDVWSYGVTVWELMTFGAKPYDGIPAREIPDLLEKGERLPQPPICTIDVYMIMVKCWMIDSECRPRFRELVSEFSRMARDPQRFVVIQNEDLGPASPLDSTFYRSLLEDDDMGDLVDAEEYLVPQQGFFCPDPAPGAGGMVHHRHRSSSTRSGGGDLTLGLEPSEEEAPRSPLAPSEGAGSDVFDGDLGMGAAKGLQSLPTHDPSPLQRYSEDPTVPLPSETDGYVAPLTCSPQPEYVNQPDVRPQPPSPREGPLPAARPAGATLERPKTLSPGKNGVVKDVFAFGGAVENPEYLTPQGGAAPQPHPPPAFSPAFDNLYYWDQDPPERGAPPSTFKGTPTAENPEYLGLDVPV
On to `COc1nc(OC)nc(N(C)CCO)n1`, for which the HER2 level % of control was 97.4%.
`CC(=O)N1CCN(c2cccc(C)c2C)CC1`: the HER2 level % of control was 110%.
`CCOC(=O)C1CCCN(C(=O)c2sc3nc(C)nc(N4CCOCC4)c3c2C)C1` (stereo unspecified): the HER2 level % of control was 87.2%.
Take `CCOC(=O)CNC(=O)CN1C(=O)CCSc2ccccc21`: the HER2 level % of control is 106%.
As for `COC(=O)c1ccc(NC(=O)c2ccco2)cc1`, the figure is 85.8%.
As for `CCn1ncc(Br)c1C(=O)Nc1cc(C)ccc1F`, the HER2 level % of control is 75.8%.
The result for `O=C(NCc1ccco1)C1CCCN(S(=O)(=O)c2cnc[nH]2)C1` (stereo unspecified) reads 105%; that for `COC(=O)Nc1c(C)n(C)n(-c2ccccc2)c1=O`, 89.1%; that for `COc1cc(NS(=O)(=O)c2ccc(NC(C)=O)cc2)cc(OC)c1`, 90.4%.
Take `COC(=O)CN(c1nc(C)c(Cl)c(OC)n1)S(=O)(=O)c1ccc(C)cc1`: the HER2 level % of control is 103%.
The result for `CCC(c1nnnn1Cc1ccco1)N(CCc1ccccc1)Cc1cc2ccc(OC)cc2[nH]c1=O` (stereo unspecified) reads 76.1%; that for `CC(C)CCNc1nc(N2CCCC2)c2c(c1C#N)CCN(C)C2`, -0.705% (active).
As for `OCCNCCCCOc1ccccc1F`, the figure is 116%; as for `Cc1nc(-c2ccc(NC(=O)c3cccs3)cc2)cs1`, 103%; as for `CCn1cc(C(=O)NCC2CCCO2)c(=O)c2cc(S(=O)(=O)N3CCCCC3)ccc21` (stereo unspecified), 108%.
As for `Cc1c(NC(=O)c2coc(=O)c(Br)c2)c(=O)n(-c2ccccc2)n1C`, the HER2 level % of control was -15.4% (active).
As for `CCN1C(=O)/C(=C2\SC(N3CCCCC3)=NC2=O)c2ccccc21`, the figure is 121%; as for `COc1cc(C2C(C(=O)Nc3ccccc3OC)=C(C)Nc3ncnn32)ccc1O` (stereo unspecified), 106%.
As for `CCCc1nc(SCC(=O)Nc2ccccc2OC)c2c(=O)n(C)c(=O)n(C)c2n1`, the HER2 level % of control was 31%.
As for `C=C(C)COc1ccc(-c2n[nH]c(C)c2-c2ccccc2)c(O)c1`, the figure is 68.6%; as for `CCCc1[nH]nc2c1C(c1ccc(Br)s1)C(C#N)=C(N)O2` (stereo unspecified), 124%.
The result for `CC(C)Oc1ccc(C2NC(=O)NC2=O)cc1` (stereo unspecified) reads 81.7%; that for `CCN1CCc2c(C#N)c(NCc3ccccc3)nc(NCCO)c2C1`, 94.1%; that for `C=C(C)COc1ccc(-c2n[nH]c(C)c2-c2ccccc2OC)c(O)c1`, -9.89% (active).
As for `Cc1nc2ccc(S(=O)(=O)NCC(=O)O)cc2s1`, the figure is 73.5%; as for `O=C(N1CCOCC1)N1CCOCC1`, 112%; as for `CCN(CC)CCCN1C(=O)C(=O)/C(=C(/O)c2c(C)nc3ccccn23)C1c1ccc(C)o1` (stereo unspecified), 90.1%.
Consider `Cc1sc2c(c1C)c(=O)n(-c1ccccc1)c1nncn21`, for which the HER2 level % of control was 86.7%.
The result for `COc1ccccc1NC(=O)C1=C(C)NC2=C(C(=O)CCC2)C1c1ccc(C)o1` (stereo unspecified) reads 90.6%.
As for `CCN(CC(=O)NCc1cccs1)c1nnnn1-c1ccccc1`, the figure is -25.9% (active); as for `Cc1ccccc1N1CC(c2nc3ccccc3[nH]2)CC1=O` (stereo unspecified), 99.4%; as for `Cc1cc(C)c2c(c1)c(C)cc1nnc(SCC(=O)NCc3ccco3)n12`, 104%.
On to `Cc1nc2cc(S(=O)(=O)C(F)(F)F)ccc2s1`, for which the HER2 level % of control was -17.7% (active).
With `S=C1SCN(CCN2CCOCC2)CN1Cc1ccccc1`, the HER2 level % of control is 3.88% (active).
For `CC(C)Cc1nc(N2CCOCC2)c(C#N)c2c1CCC2`, the HER2 level % of control was 106%.
Consider `CS(=O)(=O)c1ccc2nc(NC(=O)C3CCCCC3)sc2c1`, for which the HER2 level % of control is 45.1%.
With `CC1CCc2c(sc3c2C2=NS(=O)(=O)CCN2C=N3)C1` (stereo unspecified), the HER2 level % of control was 111%.
Consider `Cc1nc2nc3c(cn2n1)C(=O)CC(c1ccccc1)C3` (stereo unspecified), for which the HER2 level % of control was 122%.
`O=c1ccn(Cc2ccccc2Cl)cc1`: the HER2 level % of control is 93.6%.
As for `C=CCn1c(N)c(S(=O)(=O)c2cccs2)c2nc3ccccc3nc21`, the figure is 86.9%; as for `Cc1cc(C)nc(SCc2ccccc2C#N)n1`, 112%.
In the case of `CCN(CC)S(=O)(=O)c1ccc(NC(=O)CN(c2cccc(F)c2)S(C)(=O)=O)cc1`, the HER2 level % of control was 152%.
Turning to `Cn1c(=O)n(C)c(=O)n(CC(=O)N2CCCCC2)c1=O`, the HER2 level % of control was 149%.
As for `CCCn1c(SCC(=O)c2ccc3c(c2)OCCO3)nnc1C(C)C`, the figure is 116%; as for `Fc1ccc2nc(-c3ccccc3)nc(SCc3nnc(-c4ccccc4)o3)c2c1`, 67.9%.
`CCOc1ccccc1N=C1NC(=O)CS1`: the HER2 level % of control is 88.8%.
As for `CCOP1(=O)C=C(C(C)(C)C)OC1c1ccc(F)cc1` (stereo unspecified), the figure is -28.1% (active); as for `O=C(Cn1c(-c2ccccn2)nc2ccccc21)NCCN1CCOCC1`, 79.8%.
On to `OC1CN=C2Sc3ccccc3N2C1` (stereo unspecified), for which the HER2 level % of control was 119%.
The result for `CCCC(NS(=O)(=O)c1ccc(OC)cc1)C(=O)O` (stereo unspecified) reads 96.9%.
Take `CC(=O)NC1=NC(=O)CS1`: the HER2 level % of control was 76.7%.
As for `CCOC(=O)c1sc2nc(CSCC(=O)OCc3ccc(C(=O)OC)o3)[nH]c(=O)c2c1C`, the figure is 60.2%; as for `O.O.O.O=S(=O)([O-])OC[C@H]1O[C@@H](O[C@]2(COS(=O)(=O)[O-])O[C@H](OS(=O)(=O)[O-])[C@@H](OS(=O)(=O)[O-])[C@@H]2OS(=O)(=O)[O-])[C@H](OS(=O)(=O)[O-])[C@@H](OS(=O)(=O)[O-])[C@@H]1OS(=O)(=O)[O-].[Al]`, 102%; as for `Cn1c(-c2ccc(F)cc2)cnc1SCC(=O)NCc1ccco1`, 85.8%.
Turning to `O=C(O)CN(Cc1ccco1)S(=O)(=O)c1ccccc1`, the HER2 level % of control is 110%.
Consider `CCCCN(CC)CCCNC(=O)CS(=O)(=O)Cc1nc(-c2cccc(OC)c2)oc1C`, for which the HER2 level % of control was 80.5%.
Take `CCCCCCC(=O)N(O)C1CC(=O)N(c2ccccc2)C1=O` (stereo unspecified): the HER2 level % of control is 81.1%.
The result for `OC(COc1cccc2ccccc12)CN1CCN(c2ccccn2)CC1` (stereo unspecified) reads 105%.
On to `COc1ccccc1-c1nnc(SCC(=O)Nc2cc(C)on2)o1`, for which the HER2 level % of control is 92.1%.
Consider `CCC(c1nnnn1Cc1ccco1)N(Cc1cc2cc(OC)ccc2[nH]c1=O)C1CCCCC1` (stereo unspecified), for which the HER2 level % of control was 1.98% (active).
As for `CCC(=NC1CC(C)(C)NC(C)(C)C1)C1=C(O)CC(C)(C)CC1=O`, the figure is 76%.
